High-throughput results: PubChem, Broad Institute
The list is a sample of the results.
aSyn UTR act: Activators via SNCA 5'UTR binding, MLPCN | alpha-synuclein 5'UTR reporter, activators screen | activity score, % (tested at 7.5 µM), hits read low | 7.1% of 300,000 active | AID 1814; in the data active means activity score below about -60%
* hit, by the source's call.

SMILES | aSyn UTR act
O=C(Nc1ncccc1Cl)c1cc2ccccc2o1 | -74*
COc1cccc(NC(=O)c2ccc3snnc3c2)c1 | -105*
CCCc1nn(C)c(C(=O)Nc2ccc(C)c(C)c2)c1Cl | -102*
COc1cc(-c2nc(-c3ccccn3)no2)cc(OC)c1OC | -163*
CCOc1ccc(NC(=O)Nc2cccc(C)n2)cc1 | -143*
CCOC(=O)c1ccc(NS(=O)C23CC4CC(CC(C4)C2)C3)cc1 (configuration not stated) | -110*
Cc1cc(NC(=O)C(C)C)ncc1NC(=O)c1ccccn1 | -88*
COc1ccc(C(C)NCCC(c2ccc(OC(C)C)cc2)c2ccccc2OC)cc1 (configuration not stated) | 93
O=C(Nc1c(C(=O)Nc2ccc3c(c2)OCCO3)cnn1-c1ccccc1Cl)c1ccco1 | -102*
Cc1ccc(Nc2nc(N)nc(CSC(=S)N3CCOCC3)n2)cc1 | -127*
NC(=O)CC1C(=O)N(c2ccccc2)C(=S)N1NC(=O)c1ccccc1 (configuration not stated) | -73*
O=[N+]([O-])c1ccc(-c2ccc(/C=N/c3c(-c4ccco4)nc4ccccn34)o2)cc1 | -75*
CCC(=O)C1CCCN(C(=O)c2ccc3nc(-c4cccc(OC)c4)oc3c2)C1 (configuration not stated) | -85*
CN1CCN(CC(=O)N(C)c2nc(-c3ccccc3)cs2)CC1 | -150*
C=CCN1C(=O)C(=O)N(Cc2nc3ccccc3s2)C1=O | -118*
O=[N+]([O-])c1ccc(-c2nnc(S)n2-c2ccccc2)cc1 | -95*
CCCc1ccc2oc(C(=O)N(Cc3nccn3C)C(C)C)c(C)c2c1 | -73*
Cn1c(=O)c(-c2cc(Br)ccc2N)nc2ccccc21 | -64*
CN(C)c1ccc(/C=C2\CCCc3c2nc2ccccc2c3C(=O)O)cc1 | -121*
O=S(=O)(C/C(=C/CO)S(=O)(=O)c1ccccc1)c1ccccc1 | -71*
Cc1occc1-c1nnc(-c2cc([N+](=O)[O-])cc([N+](=O)[O-])c2)o1 | -133*
Cn1c(CN2CCCCC2)nc2cc(NC(=O)c3cccs3)ccc21 | -68*
COc1cc(Cl)c(C)cc1NC(=O)c1cccc(OC)c1OC | -137*
Cc1cn(-c2ccc(Br)cc2)[nH]c1=O | -79*
O=C(/C=C/c1ccccc1)NCCC1=CCCCC1 | -194*
SMILES | aSyn UTR act
CCOc1ccc(-c2nc3ccccc3c(=O)o2)cc1 | -63*
N/C(=N\OC(=O)C1CCCCC1)c1ccccn1 | -119*
CCCC(=O)c1ccc(N2CCC(C)CC2)c(F)c1 | -83*
CCOC(=O)c1ccc(NC(=O)c2nn(C)cc2Br)cc1 | -204*
COCC1CCN(C(=O)c2cc(COc3cc(C)c(Cl)c(C)c3)on2)C1 (configuration not stated) | -91*
CCCOc1ccc(-c2nc(OC)c3ccccc3n2)cc1 | -85*
Nc1c(-c2ccccc2)cnn1-c1cccc(Cl)c1 | -144*
COc1cccc(NC(=O)c2ccc(OC(F)(F)F)cc2)c1 | -153*
C/C(=N\NC(=O)c1nn(C)c(C)c1Br)c1ccc(NC(=O)c2ccc(C)s2)cc1 | -149*
Cc1ccc(-n2c(C)cc(C(=O)COC(=O)c3ccc[nH]c3=O)c2C)cc1 | -122*
O=C(Nc1cccc(-c2ccc(N3CCCCC3)nn2)c1)C(F)(F)F | 96
C/C(=N\Nc1ccc(C)c(Cl)c1)c1cccnc1 | -105*
COc1cc(CNc2ccc(NC(C)=O)cc2)ccc1OCc1ccccc1C | -122*
O=C(Cn1cc(C(F)(F)F)cc(Cl)c1=O)NCc1ccccc1 | -113*
CN(C)CCN(C(=O)c1ccc(Br)s1)c1nc2cc3c(cc2s1)OCCO3 | -72*
Nc1ccccc1C#Cc1ccc([N+](=O)[O-])cc1 | -262*
CCOc1cccc(C(=O)NC2CCCCC2)c1 | -67*
Cc1nc(NC(=O)c2cccs2)ccc1Br | -284*
COc1cc2c(cc1NC(=O)COC(=O)Cn1cnc3ccccc31)oc1ccccc12 | -76*
O=C(COc1ccc([N+](=O)[O-])cc1)NNC(=O)c1cccs1 | -78*
C(=N\Nc1ccccc1)/c1ccc(N2CCOCC2)cc1 | -154*
O=C(CN1CCCC1)Nc1ccc(NC(=O)Nc2ccccc2)cc1 | -194*
COc1ccccc1NC(=O)Nc1nc2ccc(S(N)(=O)=O)cc2s1 | -183*
CC1CCCN(C(=O)CSCC(=O)Nc2nc(-c3cccs3)cs2)C1 (configuration not stated) | -76*
NC(=O)C1CCN(C(=O)CCSc2ccccc2)CC1 | -103*
SMILES | aSyn UTR act
Fc1ccccc1-c1csc(-c2cccnc2)n1 | -105*
C(#CC1CCCC1)c1ccc2c(c1)COc1c3ccccc3nn1-2 | -146*
CN(c1ccc(C(=O)Nc2cccc(O)c2)cc1)S(=O)(=O)c1ccccc1 | -105*
COc1ccc(C2=Nn3c(nnc3-c3ccncc3)SC2)cc1OC | 72
CC(=O)c1cc(-c2ccccc2)n(CC(=O)NC2CCCC2)c1C | -65*
Cc1cc(C)nc(N/N=C/c2sccc2C)n1 | -82*
COc1cc(NC(=O)n2ncc3cc(Cl)ccc32)cc(OC)c1 | -186*
CCN(CC)c1nc(Nc2ccc(Cl)cc2)nc(OCC#N)n1 | 70
Cc1ccc(C)c(C2NC(=O)c3ccccc3N2)c1 (configuration not stated) | -70*
O=C1C(Cl)=C(Nc2ccccc2O)C(=O)N1c1ccccc1 | -94*
Cc1occc1C(=O)Nc1ccc(Br)cc1F | -165*
O=C(/C=C/c1ccccc1)NC(=S)Nc1ccc(N2CCOCC2)cc1 | -79*
Cc1ccc(-n2nc(C)c3c(C)c(CCC(=O)Nc4ccc(CN5CCCC5)cc4)c(C)nc32)cc1 | 104
Cn1nnc(NC(=O)c2ccc3ccccc3c2)n1 | -63*
COc1ccccc1OCc1cc(-c2ccccc2)no1 | -224*
Oc1c(Cl)cc(Cl)cc1C=Nc1cc(C(F)(F)F)ccc1N1CCc2ccccc2C1 | -98*
Cc1ccc(-c2cn3cccnc3n2)cc1 | -119*
CCCOC1CCCN(C(=O)c2cc(COc3ccc(F)c(F)c3)on2)C1 (configuration not stated) | -118*
CCc1ccc(/C=C2\SC(=S)N(CCCC(=O)Nc3ccc(C(=O)O)cc3)C2=O)cc1 | 109
COc1cccc(C2=NN(S(C)(=O)=O)C(c3cccs3)C2)c1 (configuration not stated) | -107*
Cc1ccc(-c2noc(C3CCCCC3)n2)cc1 | -187*
O=C(CSc1ncc(-c2ccccc2)[nH]1)Nc1ccccc1F | -126*
CCc1ccc(/C=C2\SC(=S)N(CCC(=O)NC3=NCCS3)C2=O)cc1 | 89
O=C1c2ccccc2CN1CCSC(=S)N1CCSCC1 | -109*
CN(C)CCCN(C(=O)c1ccc(C(=O)c2ccccc2)cc1)c1nc2cc3c(cc2s1)OCO3 | 61
SMILES | aSyn UTR act
COc1cccc(NC(=O)c2cc3cccc(OC)c3o/c2=N\O)c1 | -81*
NC(=O)c1c(NC(=S)Nc2ccccc2)sc2c1CCCC2 | -67*
O=C(N/N=C/c1cccs1)c1ccc2ccccc2c1 | -240*
COc1ccccc1NC(=O)Cn1nnc(C(=O)NCc2cccs2)c1N | 86
C=CCOc1c(Cl)cc(CNc2ccc(C)c(Cl)c2)cc1OC | 85
O=C(Cn1nnc(-c2ccccc2)n1)N1CCCCC1 | -70*
Nc1[nH]n(-c2ccccc2)c(=O)c1N=Nc1ccc2c(c1)OCO2 | -205*
CCC(=O)Nc1nc2ccc3nc(C)sc3c2s1 | -151*
COc1cccc(C(=O)Nc2cccc(OC(C)=O)c2)c1 | -90*
c1cnc2c(OCc3nc4ccccc4[nH]3)cccc2c1 | -293*
COc1ccc(-c2nnc(SC(C)C(=O)Nc3ccc4c(c3)OCCO4)o2)cc1 (configuration not stated) | -101*
CC(C)Oc1ccccc1C1Nc2ccccc2C(=O)N1c1ccc2c(c1)OCCO2 (configuration not stated) | 68
Cc1ccc(-c2cc(NC(=O)c3ccccc3)on2)cc1 | -190*
Cc1cc(-c2ccc(Br)cc2)n[nH]1 | -120*
